Assay results reported in PubChem BioAssay (NCI).
Compounds without any hit were thinned out: in the full panel of roughly 79,000, 15% have a hit. Activity calls are given as the source filed them. Cut-off read from the data, not from the text of the source: active = growth inhibition above about 70%; inactive = the rest.

Assays:
[1] = NCI Yeast Anticancer Drug Screen. Data for the rad52 strain (AID 147);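 note: 0% = growth of vehicle-treated control cultures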; conditions: S. cerevisiae rad52 mutant growth inhibition, stronger effect = higher value
Summary of the method: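 The repair-mutant yeast strain was incubated with compounds, then growth was read and inhibition derived relative to vehicle.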

[2] = NCI Yeast Anticancer Drug Screen. Data for the wt1 strain (AID 149);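 note: 0% = growth of vehicle-treated wt1 cultures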; conditions: S. cerevisiae wt1 strain (SPY 50644) growth inhibition, stronger effect = higher value
Summary of the method: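 wt1 yeast, compound-treated; % growth inhibition vs vehicle control.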

[3] = NCI Yeast Anticancer Drug Screen. Data for the rad50EPP+ strain (AID 151);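 note: 0% = growth of vehicle-treated control cultures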; conditions: S. cerevisiae rad50 mutant strain, stronger effect = higher value
Summary of the method: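 Vehicle-normalised growth inhibition; rad50EPP+ yeast strain, altered in DNA damage repair, compound-treated.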

[4] = NCI Yeast Anticancer Drug Screen. Data for the mec2-1 strain (AID 157); conditions: S. cerevisiae mec2-1 strain, stronger effect = higher value
Summary of the method: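 Mutant yeast (mec2-1) grown with compound; growth inhibition relative to vehicle control reported.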

[5] = NCI Yeast Anticancer Drug Screen. Data for the rad14 strain (AID 159);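 note: 0% = growth of vehicle-treated control cultures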; conditions: S. cerevisiae rad14 strain growth inhibition, stronger effect = higher value
Summary of the method: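 Test compounds were applied to a repair-deficient yeast strain. Its growth was then compared with that of cultures given vehicle alone, and inhibition was expressed relative to those controls.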

[6] = NCI Yeast Anticancer Drug Screen. Data for the sgs1 mgt1 strain (AID 161);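 note: 0% = growth of cultures given vehicle only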; conditions: S. cerevisiae sgs1 mgt1 strain, stronger effect = higher value
Summary of the method: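 Compounds are added to genetically altered yeast, and growth is compared with cultures given vehicle alone to give percent inhibition.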

[7] = NCI Yeast Anticancer Drug Screen. Data for the CLN2oe strain (AID 163);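 note: 0% = growth of vehicle-only control cultures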; conditions: S. cerevisiae CLN2oe strain, stronger effect = higher value
Summary of the method: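 Compounds are applied to yeast harbouring a defined cell-cycle control change; reduced growth compared with vehicle-treated controls gives the value.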

[8] = NCI Yeast Anticancer Drug Screen. Data for the cln2 rad14 strain (AID 165);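 note: 0% = growth equal to vehicle treated cultures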; conditions: S. cerevisiae cln2 rad14 strain, stronger effect = higher value
Summary of the method: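 Readout is yeast growth inhibition versus vehicle-treated controls, using a strain with cln2 and rad14 alterations exposed to compound.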

[9] = NCI Yeast Anticancer Drug Screen. Data for the bub3 strain (AID 167); conditions: S. cerevisiae bub3 mutant strain, stronger effect = higher value
Summary of the method: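 Yeast carrying a defined mutation is treated with each compound, and growth is compared with that of vehicle-exposed cells to give inhibition.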

[10] = NCI Yeast Anticancer Drug Screen. Data for the wt2 strain (AID 169);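 note: 0% = growth of vehicle-treated yeast cultures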; conditions: S. cerevisiae wt2 strain growth inhibition, stronger effect = higher value
Summary of the method: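 Against vehicle-treated controls, the growth of yeast exposed to each compound was compared, and the inhibition was recorded.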

[11] = NCI Yeast Anticancer Drug Screen. Data for the mlh1 strain (AID 171);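 note: 0% = growth of vehicle-treated control cultures of the same strain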; conditions: S. cerevisiae mlh1 strain growth inhibition, stronger effect = higher value
Summary of the method: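 Measured: yeast growth. Reference: vehicle-treated controls. Organism: strain with a defined alteration affecting DNA damage repair or cell cycle control, treated with compound.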

[12] = NCI Yeast Anticancer Drug Screen. Data for the sgs1 strain (AID 173);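 note: 0% = growth of vehicle-only control cultures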; conditions: S. cerevisiae sgs1 mutant, stronger effect = higher value
Summary of the method: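 Each compound was added to cultures of the altered yeast strain. Growth was recorded, and inhibition was derived by comparison with vehicle controls.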

[13] = NCI Yeast Anticancer Drug Screen. Data for the mlh1 rad18 strain (AID 175); conditions: S. cerevisiae mlh1 rad18 strain growth inhibition, stronger effect = higher value
Summary of the method: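 Genetically defined yeast (DNA repair-deficient) exposed to compounds; growth inhibition determined relative to vehicle.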

[14] = NCI Yeast Anticancer Drug Screen. Data for the rad18 strain (AID 177); conditions: S. cerevisiae rad18 mutant growth inhibition, stronger effect = higher value
Summary of the method: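 Vehicle-treated cultures served as the baseline for scoring compound-induced growth inhibition in DNA-repair-mutant yeast.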

[15] = NCI Yeast Anticancer Drug Screen. Data for the rad50 strain (AID 155);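 note: 0% = growth of vehicle-only cultures of the same strain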; conditions: S. cerevisiae rad50 strain growth inhibition, stronger effect = higher value
Summary of the method: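 Genetically altered yeast (DNA repair pathway); compound treatment; growth inhibition vs vehicle ctrl.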

[16] = at 5.0 µM (retest, dose inferred, filed as 0.5)
[17] = at 50.0 µM (retest, dose inferred, filed as 5.0)

Measured: growth inhibition

COc1cc(CNc2ccc(C(C)C)cc2)cc(OC)c1OC
inactive: [1]; at 1.2 µM 21% | [1]; at 3.7 µM 3% | [1]; at 11.0 µM -17% | [1]; at 33.0 µM 13% | [2]; at 1.2 µM 1% | [2]; at 3.7 µM 15% | [2]; at 11.0 µM 7% | [2]; at 33.0 µM -8% | [2]; at 100.0 µM 56% | [3]; at 1.2 µM -4% | [3]; at 3.7 µM -6% | [3]; at 11.0 µM 5% | [3]; at 33.0 µM 26% | [3]; at 100.0 µM 28% | [4]; at 1.2 µM 8% | [4]; at 3.7 µM -8% | [4]; [16] -42% | [4]; at 11.0 µM -4% | [4]; at 33.0 µM -25% | [4]; [17] 1% | [4]; at 50.0 µM 25.4% | [4]; at 100.0 µM 59% | [5]; at 1.2 µM -6% | [5]; at 3.7 µM -17% | [5]; at 11.0 µM -31% | [5]; at 33.0 µM -50% | [6]; [16] -7% | [6]; [17] 25% | [6]; at 50.0 µM 64% | [7]; at 1.2 µM -12% | [7]; at 3.7 µM -19% | [7]; at 11.0 µM -28% | [7]; at 33.0 µM -50% | [7]; at 100.0 µM -4% | [8]; [16] 6% | [8]; [17] 24% | [8]; at 50.0 µM 6.85% | [9]; at 1.2 µM -13% | [9]; at 3.7 µM -22% | [9]; [16] 13% | [9]; at 11.0 µM -26% | [9]; at 33.0 µM -6% | [9]; at 50.0 µM 65.2% | [10]; at 1.2 µM -1% | [10]; at 3.7 µM -26% | [10]; at 11.0 µM -9% | [10]; at 33.0 µM -20% | [10]; at 100.0 µM 69% | [11]; at 1.2 µM -2% | [11]; at 3.7 µM -21% | [11]; at 11.0 µM -15% | [11]; at 33.0 µM -20% | [12]; at 1.2 µM 26% | [12]; at 3.7 µM 23% | [12]; at 11.0 µM 21% | [12]; at 33.0 µM 11% | [13]; [16] -11% | [13]; [17] 32% | [13]; at 50.0 µM 55.7% | [14]; at 1.2 µM 4% | [14]; at 3.7 µM 9% | [14]; at 11.0 µM -5% | [14]; at 33.0 µM 9% | [14]; at 100.0 µM 64%
active: [1]; at 100.0 µM 78% | [5]; at 100.0 µM 72% | [9]; [17] 78% | [9]; at 100.0 µM 71% | [11]; at 100.0 µM 76% | [12]; at 100.0 µM 84%

Nc1ccc(CCl)cc1Cc1c(O)ccc2ccccc12
inactive: [1]; at 1.2 µM 0% | [1]; at 3.7 µM 3% | [1]; at 11.0 µM 9% | [1]; at 33.0 µM 19% | [1]; at 100.0 µM 36% | [2]; at 1.2 µM -1% | [2]; at 3.7 µM 6% | [2]; at 11.0 µM 12% | [2]; at 33.0 µM 19% | [2]; at 100.0 µM 30% | [15]; at 1.2 µM 1% | [15]; at 3.7 µM 4% | [15]; [16] 6% | [15]; at 11.0 µM 8% | [15]; at 33.0 µM 13% | [15]; [17] 41% | [15]; at 50.0 µM 51.4% | [15]; at 100.0 µM 27% | [4]; at 1.2 µM 1% | [4]; at 3.7 µM 0% | [4]; [16] -6% | [4]; at 11.0 µM 6% | [4]; at 33.0 µM 13% | [4]; at 50.0 µM 37.2% | [4]; at 100.0 µM 33% | [5]; at 1.2 µM 1% | [5]; at 3.7 µM 3% | [5]; at 11.0 µM 8% | [5]; at 33.0 µM 16% | [5]; at 100.0 µM 29% | [6]; [16] 2% | [6]; [17] 64% | [7]; at 1.2 µM -3% | [7]; at 3.7 µM -7% | [7]; at 11.0 µM 3% | [7]; at 33.0 µM -1% | [7]; at 100.0 µM 34% | [8]; [16] 6% | [8]; [17] 61% | [8]; at 50.0 µM 29.3% | [9]; at 1.2 µM -4% | [9]; at 3.7 µM -2% | [9]; [16] 3% | [9]; at 11.0 µM 0% | [9]; at 33.0 µM 1% | [9]; [17] 43% | [9]; at 50.0 µM 55% | [9]; at 100.0 µM 27% | [10]; at 1.2 µM 1% | [10]; at 3.7 µM 6% | [10]; at 11.0 µM 16% | [10]; at 33.0 µM 23% | [10]; at 100.0 µM 32% | [11]; at 1.2 µM 1% | [11]; at 3.7 µM 2% | [11]; at 11.0 µM 5% | [11]; at 33.0 µM 8% | [11]; at 100.0 µM 31% | [12]; at 1.2 µM 1% | [12]; at 3.7 µM 1% | [12]; at 11.0 µM 10% | [12]; at 33.0 µM 21% | [12]; at 100.0 µM 38% | [13]; [16] 0% | [13]; [17] 61% | [13]; at 50.0 µM 66.7% | [14]; at 1.2 µM 1% | [14]; at 3.7 µM 1% | [14]; at 11.0 µM 7% | [14]; at 33.0 µM 16% | [14]; at 100.0 µM 33%
active: [4]; [17] 84% | [6]; at 50.0 µM 70.3%
